We go through 40 compounds from PubChem BioAssay AID1963315 (National Center for Advancing Translational Sciences (NCATS), 2024).

Each structure is given as a SMILES string. Results filed as inconclusive are left out. Activity calls are given as the source filed them. The call rests on the fitted dose curve.

Sequence of Tyrosine-protein kinase ABL1 (Homo sapiens) (P00519 whole entry, looked up): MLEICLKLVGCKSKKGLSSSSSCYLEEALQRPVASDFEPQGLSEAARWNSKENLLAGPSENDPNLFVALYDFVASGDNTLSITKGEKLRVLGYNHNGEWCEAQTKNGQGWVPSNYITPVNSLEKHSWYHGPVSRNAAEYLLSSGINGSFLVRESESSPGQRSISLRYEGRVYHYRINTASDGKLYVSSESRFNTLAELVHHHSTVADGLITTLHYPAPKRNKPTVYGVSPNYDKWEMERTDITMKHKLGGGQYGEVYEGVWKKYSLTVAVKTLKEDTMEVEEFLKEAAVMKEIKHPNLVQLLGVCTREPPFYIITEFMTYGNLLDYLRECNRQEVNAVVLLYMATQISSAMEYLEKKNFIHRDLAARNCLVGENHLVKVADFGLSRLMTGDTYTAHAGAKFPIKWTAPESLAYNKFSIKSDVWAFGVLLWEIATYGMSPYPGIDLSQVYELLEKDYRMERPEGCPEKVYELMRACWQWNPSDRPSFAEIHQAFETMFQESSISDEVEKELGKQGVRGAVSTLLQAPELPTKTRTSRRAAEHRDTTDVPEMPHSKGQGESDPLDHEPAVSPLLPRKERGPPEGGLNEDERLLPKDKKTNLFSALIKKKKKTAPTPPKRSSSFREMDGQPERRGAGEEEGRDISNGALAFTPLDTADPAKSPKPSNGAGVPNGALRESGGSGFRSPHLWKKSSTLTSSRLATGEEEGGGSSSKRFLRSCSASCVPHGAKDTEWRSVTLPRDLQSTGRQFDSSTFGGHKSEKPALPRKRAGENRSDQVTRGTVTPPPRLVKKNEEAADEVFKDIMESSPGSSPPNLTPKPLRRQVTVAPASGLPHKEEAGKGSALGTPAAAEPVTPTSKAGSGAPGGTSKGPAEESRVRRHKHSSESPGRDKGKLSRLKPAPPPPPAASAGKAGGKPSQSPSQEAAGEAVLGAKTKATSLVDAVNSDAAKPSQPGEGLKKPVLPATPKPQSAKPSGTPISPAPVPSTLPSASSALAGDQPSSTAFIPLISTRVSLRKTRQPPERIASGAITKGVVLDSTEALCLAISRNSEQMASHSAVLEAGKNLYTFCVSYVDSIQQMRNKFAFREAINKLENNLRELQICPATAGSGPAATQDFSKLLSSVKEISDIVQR

The target of this assay is Tyrosine-protein kinase ABL1 (Homo sapiens) (UniProt P00519). Kind of assay: ABL1 kinase (ABL1-N-HiBiT) SDR gain of signal screen. To be noted: Purified ABL1-N-HiBiT enzyme, Nano-Glo HiBiT luminescence, 30 min compound incubation; series mostly up to 32.9 µM. The source says: National Center for Advancing Translational Sciences (NCATS),
National Institute of Health (NIH), Maryland
Discovery and optimization of novel protein-binding ligands underlies many of the methods and applications of biology, drug discovery, clinical diagnostics, and environmental toxicology. Assays for detecting the interaction of, for example, a molecule with a macromolecular target also referred to here as the target of interest (TOI) is dependent on a compatible output technology. Depending on the nature and knowledge surrounding the TOI, whether a receptor, enzyme, regulatory subunit or scaffold, or a sequence-defined nucleic acid folded into a complex tertiary structure, assay strategies can vary widely.
Here we exploit ligand-biased changes in the structural dynamics of the target protein to control reporter alpha complementation allowing a non-competitive, non-functional, non-separation measure of ligand-target interaction.
Secondly, we show the specificity and sensitivity of the SDR for the Abelson tyrosine kinase (ABL1) compared to the serine/threonine protein kinase A, using an enriched chemical library of 128 compounds selected, in part, for activity annotated with ABL1 kinase activity using the Pharos database (3).
(1) A. S. Dixon et al., NanoLuc Complementation Reporter Optimized for Accurate Measurement of Protein Interactions in Cells. ACS Chem Biol 11, 400-408 (2016).
Chemistry & Biology, 19, 1060 - 1072 (2012).
(3) K. J. Kelleher et al., Pharos 2023: an integrated resource for the understudied human proteome. Nucleic Acids Res 51, D1405-D1416 (2023).
PROTOCOL TABLE (as described by Inglese J, Shamu CE and Guy RK. 2007)
SEQUENCE No. (e.g., 1, 2, 3, etc.); […] (e.g., C. elegans, Compounds, Incubation, Read, etc.); VALUE and DESCRIPTION.
1. Reagent. Dispense 4 uL ABL1-N-HiBiT enzyme per well at a final enzyme concentration of 10 nM in buffer without ATP (SDR assay) into columns 2-48 of four replicate Greiner 1536-well white, solid bottom high base, medium plates per assay. Dispense respective buffer without enzyme at 4 uL/well in column 1 of assay plates using BioRaptr 2.
2. Compounds. Library compounds added at 23 nL/well by pin transfer. DMSO neutral control and imatinib positive control added at 25 nL/well, transfer by Mosquito dispenser.
3. Incubation. Incubate enzyme and compounds at room temperature for 30 min, protected from light.
4. Reagent. (SDR assay) Add 3 uL/well of Nano-Glo HiBiT reagent (Promega) to assay plates with or without ATP.
5. Incubation. (SDR assay) Incubate enzyme solution and HiBiT reagent at room temperature for 10 min, protect from light.
6. Detector. (SDR assay) Luminescence measured using CCD-based camera (ViewLux) with settings as follows: Exposure, 1 sec; Gain, High; Speed, Slow; Binning, 2X.
Inglese J, Shamu CE and Guy RK, Reporting data from high throughput screening of small molecule libraries, Nature Chemical Biology, 2007, 3(8): 438-441. doi.org/10.1038/nchembio0807-438.
For the compound `Nc1nc(Nc2ccc(S(N)(=O)=O)cc2)n(C(=S)Nc2c(F)cccc2F)n1`, the Potency was 248 nM (active).
In the case of `COc1cc(N2CCC(O)CC2)ccc1Nc1nc(Nc2ccccc2S(=O)(=O)C(C)C)c2[nH]cnc2n1`, the Potency is 10800 nM (active).
Take `Cc1[nH]c2ccccc2c1C1=C(NCCc2ccc(F)cc2)C(=O)N(C)C1=O`: the Potency entry is “inactive”.
For `CCCS(=O)(=O)Nc1ccc(F)c(C(=O)c2c[nH]c3ncc(Cl)cc23)c1F`, the Potency was 9320 nM (active).
The value for `N#Cc1ccc2ncnc(NCCc3ccccc3)c2c1` was “inactive”; that for `c1ccc2c(-c3cnn4cc(-c5ccc(N6CCNCC6)cc5)cnc34)ccnc2c1` was 148 nM (active); that for `C[C@@H]1CN(CC(=O)Nc2ccc3c(c2)Cc2cccc(-c4cc(=O)cc(N5CCOCC5)o4)c2S3)C[C@H](C)O1` was “inactive”.
Consider `C=CC(=O)N1CCC(Oc2cc3c(Nc4ccc(Cl)c(Cl)c4F)ncnc3cc2OC)CC1`, for which the Potency is 10800 nM (active).
As to `CNS(=O)(=O)c1ccc2c(c1)/C(=C/c1[nH]c3c(c1CCCN1CCN(C)CC1)CCCC3)C(=O)N2`, the Potency was 932 nM (active).
`COc1cc(N2CCN(C)CC2)ccc1Nc1nc(N)c(C(=O)c2c(Cl)cccc2Cl)s1`: the Potency entry is “inactive”.
As to `Cc1cc(-c2cc(O)ccc2Cl)cc2nnc(Nc3ccc(OCCN4CCCC4)cc3)nc12`, the Potency is 3.69 nM (active).
As to `CCCCCCCCCCCCc1ccc(S(=O)(=O)Nc2nncs2)cc1`, the Potency result is “inactive”.
Consider `COc1cc(NC(=O)c2cccc(-n3cc(NC(=O)Nc4cccc(C)c4)cn3)c2)cc(OC)c1OC`, for which the Potency entry was “inactive”.
For `Cc1ccc(-n2nc(C(C)(C)C)cc2NC(=O)NCc2cc(F)ccc2Oc2ccc3c(cnn3CCO)c2)cc1`, the Potency is 67.9 nM (active).
Regarding `Cc1ccccc1-n1c([C@H](C)Nc2nc(N)nc3nc[nH]c23)nc2cccc(C)c2c1=O`, the Potency entry is “inactive”.
For the compound `C#Cc1cccc(Nc2ncnc3cc4c(cc23)OCCOCCOCCO4)c1`, the Potency was 5880 nM (active).
Regarding `FC(F)(F)c1ccc(/C=C/c2nc(COc3ccc(CCCCn4ccnn4)cc3)co2)cc1`, the Potency entry is “inactive”.
Under `CC[C@@](C)(Nc1ccnc(-c2c[nH]c3ncccc23)n1)C(=O)NCC(F)(F)F` stands 1440 nM (active).
On to `CCOc1ccn(-c2ccc(F)cc2)c(=O)c1C(=O)Nc1ccc(Oc2ccnc(N)c2Cl)c(F)c1`, for which the Potency was 4160 nM (active).
Under `COc1ccc(S(=O)(=O)N(C(C)=O)c2ccccc2/C=C/c2cc[n+]([O-])cc2)cc1` stands “inactive”; under `COc1cc2ncnc(-n3nc(-c4ccccn4)nc3N)c2cc1OC`, 111 nM (active).
The value for `COc1ccc(CNC(=O)Nc2ncc([N+](=O)[O-])s2)cc1` was “inactive”; that for `NC1CCC(Nc2nc(Nc3ccc(C(=O)N4CCCCC4)cc3)c3ncn(-c4cccc(F)c4)c3n2)CC1` (stereo not given) was 255 nM (active).
Turning to `CN1CCN(c2ccc(Nc3ncc4cc(C#N)c(=O)n(C5CCCC5)c4n3)cc2)CC1`, the Potency is 29.5 nM (active).
In the case of `O=C(NOCC(O)CO)c1cc(Br)c(F)c(F)c1Nc1ccc(I)cc1F` (stereo not given), the Potency result is “inactive”.
The value for `O=C1C(c2c(O)[nH]c3ccccc23)=Nc2ccccc21` was “inactive”; that for `C=CC(=O)N1CCC[C@@H](n2nc(-c3cccc(C(=O)Nc4ccc(C(C)C)c(C)c4)c3)c3c(N)ncnc32)C1` was 4410 nM (active); that for `Oc1ccc(-c2ccc(-c3cc(Nc4cccc(CNC5CC5)c4)n[nH]3)cc2)c(O)c1` was 9600 nM (active).
On to `N#Cc1cccc(-c2c[nH]c3ncnc(N4CCOCC4)c23)c1`, for which the Potency is 10200 nM (active).
As for `Cc1ccc(C(=O)Nc2ccc(CN3CCN(C)CC3)c(C(F)(F)F)c2)cc1C#Cc1cnc2[nH]ncc2c1`, the Potency is 4.14 nM (active).
Regarding `COc1ccccc1-c1c[nH]c2ncc(-c3cncc(C(=O)N(C)C)c3)cc12`, the Potency was 3.04 nM (active).
For `Nc1nc(NCCNc2ncc(-n3ccnc3)c(-c3ccc(Cl)cc3Cl)n2)ccc1[N+](=O)[O-]`, the Potency entry is “inactive”.
`c1ccc(-c2oc3ncnc(NC[C@@H]4CCCO4)c3c2-c2ccccc2)cc1`: the Potency was 4290 nM (active).
For the compound `CN1CCN(CCOc2cc(OC3CCOCC3)c3c(Nc4c(Cl)ccc5c4OCO5)ncnc3c2)CC1`, the Potency is 12.5 nM (active).
The value for `C=CC(=O)Nc1cccc(Oc2nc(Nc3ccc(N4CCN(C)CC4)cc3OC)ncc2Cl)c1` was “inactive”; that for `Cc1cc(O)c2c(c1)C(=O)c1cc(O)cc(O)c1C2=O` was “inactive”; that for `CN1CCN(CCCNc2ncc(Cl)c(-c3cc4c(C(=O)NC5CC5)cccc4s3)n2)CC1` was “inactive”.
As to `O=C(Nc1ccc(OC(F)(F)F)cc1)c1sccc1NCc1ccnc2ccccc12`, the Potency entry is “inactive”.
For `O=C(NCCO)c1cccc(-c2cc(Nc3ccc(OC(F)(F)F)cc3)ncn2)c1`, the Potency result is “inactive”.
With `Cc1nc2ccc(-n3ncc(C(=O)c4cc5ccccc5[nH]4)c3N)cc2[nH]1`, the Potency is 3930 nM (active).
